Measurements taken from PubChem BioAssay (Tox21).
Inconclusive results are not listed. Active and inactive are the calls of the source. Calls come from the whole dose curve; as a rule, active = well fitted curve in the direction sought with a large enough effect in the repeat runs; inconclusive = weak or mixed curves; inactive = no such curve, though single readings can be large; an effect the other way counts as inactive or inconclusive.

Experiments:
[1] = qHTS RealTime-Glo MT Cell Viability Assay in HEK293 cells - 0 hour (AID 1224880); note: top concentration of the series differs between compounds; nearly all actives have a fitted effect of over 45% in size
Procedure, shortened: (§1)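 HEK293 cells mixed with RealTime-Glo reagents (NanoLuc plus cell-permeant prosubstrate) at 600 cells/well, preincubated 5 h at 37 C/5% CO2, then given 23 nL compound in DMSO. Nonlytic luminescence from viable cells was read at 0, 8, 16, 24, 32 and 40 h.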

[2] = A CellTox Green Cytotoxicity Assay to monitor cytotoxicity in HEK293 cells - 32 hour (AID 1224881); note: nearly all actives have a fitted effect of over 40% in size
Procedure, shortened: (§2)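 HEK293 cells premixed with CellTox Green dye were seeded at 600 cells/well and left 5 h at 37 C/5% CO2 before pin transfer of 23 nL compound in DMSO. Fluorescence from dye bound to dead-cell DNA was read during 40 h treatment.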

[3] = A CellTox Green Cytotoxicity Assay to monitor cytotoxicity in HepG2 cells - 0 hour (AID 1224882); note: nearly all actives have a fitted effect of over 35% in size
Procedure, shortened: (§3)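 HepG2 cells were seeded together with the CellTox Green dye at 600 cells/well, left 5 h at 37 C/5% CO2, then given compounds in DMSO. Fluorescence from dye bound to dead-cell DNA was read repeatedly over 40 h of treatment at 37 C.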

[4] = A CellTox Green Cytotoxicity Assay to monitor cytotoxicity in HepG2 cells - 32 hour (AID 1224883); note: nearly all actives have a fitted effect of over 50% in size
Procedure, shortened: as §3

[5] = A CellTox Green Cytotoxicity Assay to monitor cytotoxicity in HEK293 cells - 8 hour (AID 1224884); note: nearly all actives have a fitted effect of over 35% in size
Procedure, shortened: as §2

[6] = qHTS RealTime-Glo MT Cell Viability Assay in HepG2 cells - 16 hour (AID 1224885); note: nearly all actives have a fitted effect of over 50% in size
Procedure, shortened: (§4)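 Tox21 10K library screened in qHTS format on HepG2 cells carrying RealTime-Glo reagents. Compounds were added after a 5 h preincubation, and the luminescent signal from continuous culture was measured repeatedly during 40 h treatment.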

[7] = qHTS RealTime-Glo MT Cell Viability Assay in HEK293 cells - 24 hour (AID 1224886); note: top concentration of the series differs between compounds; nearly all actives have a fitted effect of over 50% in size
Procedure, shortened: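 Luminescence generated by NanoLuc from substrate produced by living HEK293 cells served as the viability signal. Each value reflects the reading at its stated time point during continuous 40 h compound exposure at 37 C.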

[8] = qHTS RealTime-Glo MT Cell Viability Assay in HEK293 cells - 8 hour (AID 1224887); note: top concentration of the series differs between compounds; nearly all actives have a fitted effect of over 50% in size
Procedure, shortened: as §1

[9] = A CellTox Green Cytotoxicity Assay to monitor cytotoxicity in HEK293 cells - 16 hour (AID 1224888); note: nearly all actives have a fitted effect of over 35% in size
Procedure, shortened: as §2

[10] = qHTS RealTime-Glo MT Cell Viability Assay in HepG2 cells - 0 hour (AID 1224889); note: nearly all actives have a fitted effect of over 50% in size
Procedure, shortened: as §4
% is set by controls: 0 for no effect and ±100 for the full control effect.

CCOC(=O)CCC(C)=O
inactive: Potency [1] | Potency [2] | Potency [3] | Potency [4] | Potency [5] | Potency [6] | Potency [7] | Potency [8] | Potency [9] | Potency [10]

C1OCOCO1
inactive: Potency [1] | Potency [2] | Potency [3] | Potency [4] | Potency [5] | Potency [6] | Potency [7] | Potency [8] | Potency [9] | Potency [10]

O=C(O)CN(CCOCCOCCN(CC(=O)O)CC(=O)O)CC(=O)O
inactive: activity change, negative = cytotoxicity [1] 4.27% [at 0.29 µM] | cytotoxicity increase [2] 6.54% [at 0.29 µM] | cytotoxicity [3] -19.1% [at 0.29 µM] | cytotoxicity increase [4] -22.8% [at 0.29 µM] | cytotoxicity increase [5] 1.88% [at 0.29 µM] | activity change, negative = cytotoxic [6] 0.683% [at 0.29 µM] | activity change, negative = cytotoxicity [7] -2.79% [at 0.29 µM] | activity change, negative = cytotoxicity [8] 1.96% [at 0.29 µM] | activity change [9] 1.33% [at 0.29 µM, active compounds read high] | activity change, negative = cytotoxicity [10] -0.153% [at 0.29 µM]

Oc1ccc(C2CNCCc3c2cc(O)c(O)c3Cl)cc1 (stereo not given)
inactive: Potency [1] | Potency [2] | Potency [3] | Potency [4] | Potency [5] | Potency [6] | Potency [7] | Potency [8] | Potency [9] | Potency [10]

COc1ccc2c(c1)CCCC2=O
inactive: Potency [1] | Potency [2] | Potency [3] | Potency [4] | Potency [5] | Potency [6] | Potency [7] | Potency [8] | Potency [9] | Potency [10]

O=c1cc(CO)occ1O
inactive: Potency [1] | Potency [2] | Potency [3] | Potency [4] | Potency [5] | Potency [6] | Potency [7] | Potency [8] | Potency [9] | Potency [10]

CCOc1ccc(C(=O)OCCN(CC)CC)cc1
inactive: Potency [1] | Potency [2] | Potency [3] | Potency [4] | Potency [5] | Potency [6] | Potency [7] | Potency [8] | Potency [9] | Potency [10]

Cc1[nH]c(=O)c(C#N)cc1-c1ccc2nccn2c1
inactive: Potency [1] | Potency [2] | Potency [3] | Potency [4] | Potency [5] | Potency [6] | Potency [7] | Potency [8] | Potency [9] | Potency [10]

O=C1CCCN1C1CCCCC1
inactive: Potency [1] | Potency [2] | Potency [3] | Potency [4] | Potency [5] | Potency [6] | Potency [7] | Potency [8] | Potency [9] | Potency [10]

CCCCC/C=C\CCC=O
inactive: Potency [1] | Potency [2] | Potency [3] | Potency [4] | Potency [5] | Potency [6] | Potency [7] | Potency [8] | Potency [9] | Potency [10]

CC(C)(O)C(=O)c1ccccc1
inactive: Potency [1] | Potency [2] | Potency [3] | Potency [4] | Potency [5] | Potency [6] | Potency [7] | Potency [8] | Potency [9] | Potency [10]

O=C(O)CCCl
inactive: Potency [1] | Potency [2] | Potency [3] | Potency [4] | Potency [5] | Potency [6] | Potency [7] | Potency [8] | Potency [9] | Potency [10]

CC(=O)CC(C)C
inactive: Potency [1] | Potency [2] | Potency [3] | Potency [4] | Potency [5] | Potency [6] | Potency [7] | Potency [8] | Potency [9] | Potency [10]

COc1c(N2C[C@@H]3CCCN[C@@H]3C2)c(F)cc2c(=O)c(C(=O)O)cn(C3CC3)c12
inactive: Potency [1] | Potency [2] | Potency [3] | Potency [4] | Potency [5] | Potency [6] | Potency [7] | Potency [8] | Potency [9] | Potency [10]

CCCCOCCOCCOCCCC
inactive: Potency [1] | Potency [2] | Potency [3] | Potency [4] | Potency [5] | Potency [6] | Potency [7] | Potency [8] | Potency [9] | Potency [10]

CN1CCN(c2cc3c(cc2F)c(=O)c(C(=O)O)cn3-c2ccc(F)cc2)CC1
inactive: Potency [1] | Potency [2] | Potency [3] | Potency [4] | Potency [5] | Potency [6] | Potency [7] | Potency [8] | Potency [9] | Potency [10]

CC(=O)CC(C)(C)C1CCCCC1
inactive: Potency [1] | Potency [2] | Potency [3] | Potency [4] | Potency [5] | Potency [6] | Potency [7] | Potency [8] | Potency [9] | Potency [10]

NCCc1cnc[nH]1
inactive: Potency [1] | Potency [2] | Potency [3] | Potency [4] | Potency [5] | Potency [6] | Potency [7] | Potency [8] | Potency [9] | Potency [10]

C[C@H](NC(CCc1ccccc1)C(=O)O)C(=O)N1CCC[C@H]1C(=O)O (stereo not given in full)
inactive: Potency [1] | Potency [2] | Potency [3] | Potency [4] | Potency [5] | Potency [6] | Potency [7] | Potency [8] | Potency [9] | Potency [10]

C=C(C)C(=O)OCCCCCCCC(C)C
inactive: Potency [1] | Potency [2] | Potency [3] | Potency [4] | Potency [5] | Potency [6] | Potency [7] | Potency [8] | Potency [9] | Potency [10]

COC(=O)[C@@H](N)Cc1ccc(O)c(O)c1
inactive: Potency [1] | Potency [2] | Potency [3] | Potency [4] | Potency [5] | Potency [6] | Potency [7] | Potency [8] | Potency [9] | Potency [10]

Nc1c[n+](N2CCOCC2)no1
inactive: Potency [1] | Potency [2] | Potency [3] | Potency [4] | Potency [5] | Potency [6] | Potency [7] | Potency [8] | Potency [9] | Potency [10]

COC(=O)NN
inactive: Potency [1] | Potency [2] | Potency [3] | Potency [4] | Potency [5] | Potency [6] | Potency [7] | Potency [8] | Potency [9] | Potency [10]
